# Hits are enriched below; roughly 1.1% of the tested compounds scored in any of these assays.
# LmPK inh: LmPK (Leishmania mexicana) enzyme inhibition; AID 1721; actives 0.37% (n = 290,000); purified LmPK, Kinase-Glo ATP luminescence, 1 h; Potency, µM (titrated, usually from 57.5 µM), without a hit: at the highest dose activity change, negative = inhibition, actives largely listed as inhibitors; note: % is set by controls: 0 for no effect and ±100 for the full control effect
#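 Pyruvate kinase activity monitored as ATP production (luciferase luminescence). Conditions: 0.1 nM enzyme, 0.5 mM PEP, 0.1 mM ADP, 1 h, RT; normalized against uninhibited and no-enzyme wells.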
# Giardia FBPA inh: blocks Giardia fructose-bisphosphate aldolase activity; A8B2U2; purified Giardia FBPA; Potency, µM (highest dose often 59.6 µM), for the others: top-dose activity, negative = inhibition, hits mostly inhibitors; actives 0.71% (n = 290,000); note: % is set by controls: 0 for no effect and ±100 for the full control effect; nearly all actives have a fitted effect of over 55% in size
# Target sequence (A8B2U2 whole entry, looked up): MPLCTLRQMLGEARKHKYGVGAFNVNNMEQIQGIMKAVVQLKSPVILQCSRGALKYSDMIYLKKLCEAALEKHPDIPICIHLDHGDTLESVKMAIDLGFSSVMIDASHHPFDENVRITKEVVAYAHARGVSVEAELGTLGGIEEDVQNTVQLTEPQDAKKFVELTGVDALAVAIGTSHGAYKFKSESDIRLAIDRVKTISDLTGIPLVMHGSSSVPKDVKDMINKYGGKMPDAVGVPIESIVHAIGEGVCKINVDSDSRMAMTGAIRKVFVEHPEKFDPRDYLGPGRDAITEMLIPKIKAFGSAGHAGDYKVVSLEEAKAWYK
#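 40 nM FBPA preincubated 10 min at RT with compound (up to 57.5 uM final), then substrate plus GAPDH/TPI/NAD/arsenate coupling and diaphorase/resazurin added. Fluorescence read after 20 min at RT, 525/598 nm.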
# RE007 growth inh: less growth of the S. pombe RE007 Vpr strain; actives 0.21% (n = 360,000); Potency, µM (series often up to 92.2 µM), for the others: at the top dose activity change, negative = less growth, usual class: inhibitors; S. pombe RE007 Vpr strain, BacTiter-Glo ATP luminescence, 24 h; AID 651644; active = well fitted falling curve with a large enough effect; inconclusive = small, poorly fitted or top-dose-only effect; inactive = no such curve, though single readings can be large or run the other way; note: % is set by controls: 0 for no effect and ±100 for the full control effect; nearly all actives have a fitted effect of over 50% in size
#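 Fission yeast RE007 carrying one integrated HIV-1 vpr copy, seeded at OD 0.01 in PMG+AL medium with 23 nL pinned compound. Grown 24 h at 30 degrees; viability read by BacTiter-Glo luminescence after 5 min.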
# SARS PLpro yeast: inhibitors of SARS-CoV papain-like protease in yeast; Potency, µM (top dose mostly 32.9 µM), without a hit: at the top dose activity, positive = growth rescue, actives largely listed as activators; actives 0.19% (n = 330,000); S. cerevisiae expressing SARS-CoV PLpro, growth rescue; AID 485353; calls by dose curve; note: 0% is about no effect; nearly all actives have a fitted effect of over 55% in size
# TbPYK inhibitor: inhibitors of Trypanosoma brucei pyruvate kinase; Potency, µM (highest dose often 76.8 µM), for inactives: top-dose activity, negative = inhibition, most hits filed as inhibitors; TbPYK enzyme, Kinase-Glo Plus ATP luminescence, 45 min; actives 0.12% (n = 410,000); Q57TT1; note: % is set by controls: 0 for no effect and ±100 for the full control effect; nearly all actives have a fitted effect of over 50% in size
#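 Assay buffer: 50 mM TEA pH 7.2, 100 mM KCl, 10 mM MgCl2, 0.05% BSA, 0.01% Tween-20. Pyruvate kinase from T. brucei plus substrate met compound, then ADP (130 uM final). Luminescence was read post 45 min RT.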
# Numbers without * were called inactive; ? = inconclusive; . = not tested or not shown; [ ] = another dose, or the depositor's remark. Unless noted, calls come from the whole dose curve; as a rule, active = well fitted curve in the direction sought with a large enough effect; inconclusive = small, poorly fitted or top-dose-only effect, or another doubt; inactive = no such curve, though single readings can be large; an effect the other way counts as inactive or inconclusive. Potency is the fitted concentration of half-maximal effect.
SMILES,LmPK inh,Giardia FBPA inh,RE007 growth inh,SARS PLpro yeast,TbPYK inhibitor
CCCOc1ccc(N2C(=O)CC(N3CCC(O)(c4cccc(C(F)(F)F)c4)CC3)C2=O)cc1 (stereo unspecified),1.0%,-24.9%,31.6µM*,-51.5%,-6.1%
COc1ccc(/C=C2\CCCc3c2nc2ccccc2c3C(=O)O)cc1OC,8.4%,7.92µM*,.,0.6%,.
S=c1[nH]nc(CCc2ccccc2)n1Cc1ccccc1,8.91µM*,?,-0.2%,6.2%,3.98µM*
N#Cc1ccc(C23CC4CC(CC(C4)C2)C3)[nH]c1=O,1.8%,-3.6%,0.6%,0.5%,3.9%
O=C1c2ccccc2CN1c1ccccc1,-14.4%,-0.1%,-0.5%,-7.0%,-6.5%
CSCC[C@H](NC(=O)[C@H](CCC(N)=O)NC(=O)[C@H](CCCCN)NC(=O)[C@H](CCCNC(=N)N)NC(=O)[C@H](Cc1ccc(O)cc1)NC(=O)[C@H](CCCNC(=N)N)NC(=O)[C@H](CO)NC(=O)[C@H](Cc1ccc(O)cc1)NC(=O)[C@H](CO)NC(=O)[C@H](CC(=O)O)NC(=O)[C@@H](NC(=O)[C@@H](N)Cc1ccccc1)[C@@H](C)O)C(=O)N[C@@H](C)C(=O)N[C@H](C(=O)N[C@@H](CCCCN)C(=O)N[C@@H](CCCCN)C(=O)N[C@@H](Cc1ccc(O)cc1)C(=O)N[C@@H](CC(C)C)C(=O)N[C@@H](C)C(=O)N[C@@H](C)C(=O)N[C@H](C(=O)N[C@@H](CC(C)C)C(=O)NCC(=O)N[C@@H](CCCCN)C(=O)N[C@@H](CCCNC(=N)N)C(=O)N[C@@H](Cc1ccc(O)cc1)C(=O)N[C@@H](CCCCN)C(=O)N[C@@H](CCC(N)=O)C(=O)N[C@@H](CCCNC(=N)N)C(=O)N[C@H](C(=O)N[C@@H](CCCCN)C(=O)N[C@@H](CC(N)=O)C(=O)N[C@@H](CCCCN)C(N)=O)C(C)C)C(C)C)C(C)C,.,4.3%,.,.,.
CCc1sc(C(C2C(=O)CC(C)(C)CC2=O)C2C(=O)CC(C)(C)CC2=O)cc1[N+](=O)[O-],-1.4%,13.6%,-0.4%,-0.2%,25.1µM*
CCCCCC(=O)NC(=S)Nc1ccc(N2CCOCC2)cc1,0.4%,-7.0%,-3.3%,12.6µM*,4.3%
CCCCNC(=S)N/N=C/c1ccccc1F,3.6%,1.1%,-18.1%,12.6µM*,-12.2%
CCc1ccccc1N1CSC2=C(C#N)C(c3cc(OC)c(OC)cc3OC)CC(=O)N2C1 (stereo unspecified),-5.7%,4.46µM*,-5.9%,-1.3%,10µM*
c1coc(-c2nnc(-c3ccco3)nn2)c1,?,.,14.1µM*,-9.4%,-22.9%
CC(=O)N1N=C(c2ccccc2)OC1c1ccc([N+](=O)[O-])s1 (stereo unspecified),0.4%,?,35.5µM*,-31.8%,2.4%
O=C(c1ccc2c3n(nc2c1)-c1ccc(Cl)cc1CO3)N1CCCCC1,25.1µM*,-7.1%,-16.3%,-19.2%,-18.5%
CCn1c(-c2ccc(-c3ccccc3)cc2)c[nH]c1=S,1.0%,4.2%,6.9%,28.9%,-24.3%
COCCn1c(C23CC4CC(CC(C4)C2)C3)n[nH]c1=S,-26.7%,0.4%,17.1%,8.9%,7.94µM*
Cc1ccc2oc(C(=O)NCC(c3ccc(Cl)cc3)N3CCOCC3)c(C)c2c1 (stereo unspecified),.,.,.,.,0.4%
CC1(C)OC(C)(C)/C(=C/Nc2ccc(O)cc2)C1=O,1.2%,2.81µM*,4.4%,-11.3%,-16.1%
COc1cc(/C=N/NC(=O)C(=O)/C=C2\NC3(CCCC3)Cc3ccccc32)ccc1O,3.1%,-3.3%,7.5%,-10.4%,1.0%
Cc1sc2ccc3sccc3c2[n+]1C,0.5%,-14.7%,1.6%,-1.2%,8.91µM*
CCOC(=O)C(=O)Nc1cc(C)on1,15.8µM*,5.4%,4.6%,1.3%,3.2%
Cc1ccc(N2C(=O)C3C4C=CC(CC4)C3C2=O)cc1[N+](=O)[O-] (stereo unspecified),35.7%,-4.3%,-10.9%,2.7%,1.2%
CCC1(C)Cc2c(C#N)c(N)n(-c3ccccc3)c(=S)c2CO1 (stereo unspecified),-2.1%,0.7%,1.0%,-1.8%,-3.9%
O=c1c2c3c(sc2nc2n1CCCCC2)CCCCC3,-4.1%,-0.8%,.,4.7%,.
COc1ccc(S(=O)(=O)Nc2cc(Sc3ncn[nH]3)c(O)c3ccccc23)cc1,3.16µM*,0.561µM*,31.6µM*,-46.2%,.
O=C(c1ncn(Cc2ccccc2)c1C(=O)N1CCN(c2ccccc2)CC1)N1CCN(c2ccccc2)CC1,.,.,-4.7%,-3.9%,-2.8%
SMILES,LmPK inh,Giardia FBPA inh,RE007 growth inh,SARS PLpro yeast,TbPYK inhibitor
CCOC(=O)C1=C(C)N(c2ccccc2)C(=O)/C1=C\c1ccc(O)c(OC)c1,?,17.7µM*,-9.1%,0.6%,-15.2%
O=C(CSc1cccc[n+]1[O-])c1cc(Cl)ccc1Cl,-0.1%,?,5.01µM*,-18.4%,2.5%
COc1ccccc1OCc1n[nH]c(=S)n1Cc1ccccc1,-1.0%,-2.5%,13.5%,-4.1%,3.98µM*
COc1ccc(-c2n[nH]c(=S)n2-c2ccc(C)cc2C)cc1,-2.4%,19.3%,6.7%,-2.2%,17.8µM*
Cc1cc(SCC(=O)N/N=C/c2ccc(O)c(O)c2O)c(C)cc1Br,-4.0%,3.54µM*,?,?,9.8%
CCNC(=O)c1c2c(nc3ccccc13)C(=O)N(C1CCCCC1)C2,.,.,.,.,4.3%
C[C@@H]1CN(CC(=O)Nc2ccc3c(c2)Cc2cccc(-c4cc(=O)cc(N5CCOCC5)o4)c2S3)C[C@H](C)O1,.,.,.,.,0.0%
NS(=O)(=O)c1ccc(S(=O)(=O)N(CCc2ccccc2)Cc2ccccn2)cc1,-6.1%,2.3%,6.9%,3.55µM*,2.1%
O=C(O)c1ccccc1C(=O)Nc1n[nH]c(=S)s1,3.4%,9.98µM*,2.9%,28.2%,?
Oc1[nH]c(=S)sc1C=C1N=c2ccccc2=N1,15.8µM*,-9.1%,4.1%,0.6%,?
Cc1ccc(C23CC4CC(CC(NC(=O)N5CCN(C)CC5)(C4)C2)C3)cc1,1.6%,4.2%,12.6µM*,1.4%,-1.7%
O=C(O)c1ccc2c(c1)C(=O)/C(=C/c1ccccc1)C2=O,0.2%,-26.5%,3.3%,5.0%,35.5µM*
O=C(CCCCCN1C(=O)[C@@H]2Cc3ccccc3CN2C1=O)N[C@@H](Cc1ccc(O)cc1)C(=O)O,-10.3%,27.2%,-7.5%,10.0%,-6.0%
O=C(Nc1ccc2c(c1)OCO2)c1ccccn1,.,.,-15.3%,-8.8%,-24.5%
O=C(N/N=C/c1ccc(N2CCCCC2)o1)c1ccccc1,-12.6%,-28.2%,-8.6%,-9.1%,22.4µM*
Cc1nn(C)c(C)c1CCNC(=O)Nc1ccccc1C(F)(F)F,.,.,.,.,0.5%
COc1ccc(C)cc1NC(=O)C(NS(=O)(=O)c1cccc2nsnc12)c1ccccc1 (stereo unspecified),.,.,.,.,2.3%
CCC(=O)NC(=S)Nc1ccc(N2CCOCC2)cc1,1.1%,10.3%,0.4%,-0.8%,-4.0%
Cc1ccc(-c2nc3ccccc3c(=O)n2-c2cccc(C)n2)cc1,1.1%,-8.8%,2.8%,-1.6%,5.6%
Cc1ccc(S(=O)(=O)Nc2ccc(O)c3cccnc23)cc1,1.9%,-16.1%,-20.5%,1.8%,7.9%
COc1ccc(/C=N/NC(=O)c2nn(-c3ccc(Cl)cc3)c(=O)c3c(N)scc23)cc1,2.8%,?,16.6%,10.8%,-3.7%
CCc1cccc(NC(=O)C2CCC(CNS(=O)(=O)c3ccc4c(c3)CCCC(=O)N4)CC2)c1 (stereo unspecified),.,.,.,.,-6.7%
Cc1ccc2c(c1)COc1c3ccc(C(=O)N4CCOCC4)cc3nn1-2,15.8µM*,5.6%,-33.0%,-4.2%,-15.0%
CCCCC(C)(O)C/C=C/[C@H]1[C@H](O)CC(=O)[C@@H]1CCCCCCC(=O)O (stereo partly specified),.,-0.5%,.,.,.
Cc1noc(NS(=O)(=O)c2ccc(N/C=C\C(=O)c3cccs3)cc2)c1C,-1.8%,25.5%,-9.5%,-0.4%,-3.3%
COc1ccccc1C(=O)NC(=S)/C=C1/N(C)c2ccccc2C1(C)C,1.4%,-17.8%,3.3%,-3.6%,0.6%
COc1ccc(Cn2c(CCC(=O)Nc3ccc(Br)c(C)c3)nc3cccnc32)cc1,.,.,.,.,-2.4%
